The results in this text go back to paper PMC11006913.

What all share (test): PBM; 200 nM protein, PBS
Holding throughout (conditions): dsDNA, one strand shown

Assay [1] addresses HOXB9 (Homo sapiens, UniProt P17482 171-250, T197M).
Assay [2] has as its target HOXC9 (Homo sapiens, UniProt P31274 178-260, K195R).
The target in assay [3] is HOXC10 (Homo sapiens, UniProt Q9NYD6 254-340).
Assay [4] deals with HOXB9 (Homo sapiens, UniProt P17482 171-250).
Assay [5] concerns the target HOXC9 (Homo sapiens, UniProt P31274 178-260).
The target of assay [6] is HOXD13 (Homo sapiens, UniProt P35453 263-343, T313R).
HOXD13 (Homo sapiens, UniProt P35453 263-343, T313R), sequence (P35453 263-343 T313R): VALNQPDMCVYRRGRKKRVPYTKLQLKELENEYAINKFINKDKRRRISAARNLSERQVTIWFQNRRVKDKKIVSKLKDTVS
In assay [7] the target is HOXC9 (Homo sapiens, UniProt P31274 178-260, R193K).
HOXC9 (Homo sapiens, UniProt P31274 178-260, R193K), sequence (P31274 178-260 R193K): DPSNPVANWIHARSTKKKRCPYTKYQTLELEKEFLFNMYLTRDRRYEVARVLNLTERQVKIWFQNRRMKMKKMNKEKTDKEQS
Assay [8] deals with HOXD13 (Homo sapiens, UniProt P35453 263-343).
HOXD13 (Homo sapiens, UniProt P35453 263-343), sequence (P35453 263-343): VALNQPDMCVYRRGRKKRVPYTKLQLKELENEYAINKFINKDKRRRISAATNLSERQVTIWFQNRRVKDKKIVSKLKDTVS
Assay [9] addresses HOXC10 (Homo sapiens, UniProt Q9NYD6 254-340, K271E).
The target in assay [10] is HOXD13 (Homo sapiens, UniProt P35453 263-343, T313A).
HOXD13 (Homo sapiens, UniProt P35453 263-343, T313A), sequence (P35453 263-343 T313A): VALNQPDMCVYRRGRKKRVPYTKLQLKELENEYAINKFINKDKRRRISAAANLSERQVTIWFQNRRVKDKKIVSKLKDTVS
For assay [11], the target named is HOXB9 (Homo sapiens, UniProt P17482 171-250, R186Q).
HOXB9 (Homo sapiens, UniProt P17482 171-250, R186Q), sequence (P17482 171-250 R186Q): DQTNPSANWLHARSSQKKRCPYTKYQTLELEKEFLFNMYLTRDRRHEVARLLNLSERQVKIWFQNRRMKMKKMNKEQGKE
Assay [12] has as its target HOXC9 (Homo sapiens, UniProt P31274 178-260, R222W).

HOXB9 (Homo sapiens, UniProt P17482 171-250, T197M), sequence (P17482 171-250 T197M): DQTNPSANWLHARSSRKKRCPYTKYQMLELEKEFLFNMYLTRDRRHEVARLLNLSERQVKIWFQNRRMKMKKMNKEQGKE
HOXC10 (Homo sapiens, UniProt Q9NYD6 254-340, K271E), sequence (Q9NYD6 254-340 K271E): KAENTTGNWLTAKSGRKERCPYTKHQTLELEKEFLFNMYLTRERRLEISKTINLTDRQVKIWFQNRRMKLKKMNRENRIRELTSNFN
HOXB9 (Homo sapiens, UniProt P17482 171-250), sequence (P17482 171-250): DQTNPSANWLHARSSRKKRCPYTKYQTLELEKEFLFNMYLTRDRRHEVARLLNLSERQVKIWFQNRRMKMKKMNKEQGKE
HOXC9 (Homo sapiens, UniProt P31274 178-260, K195R), sequence (P31274 178-260 K195R): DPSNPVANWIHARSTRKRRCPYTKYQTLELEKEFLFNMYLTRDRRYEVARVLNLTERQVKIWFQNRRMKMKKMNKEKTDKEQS
HOXC9 (Homo sapiens, UniProt P31274 178-260), sequence (P31274 178-260): as the sequence (P31274 178-260 R193K) above, with K16R counted along it
HOXC10 (Homo sapiens, UniProt Q9NYD6 254-340), sequence (Q9NYD6 254-340): as the sequence (Q9NYD6 254-340 K271E) above, with E18K counted along it
HOXC9 (Homo sapiens, UniProt P31274 178-260, R222W), sequence (P31274 178-260 R222W): as the sequence (P31274 178-260 R193K) above, with K16R, R45W counted along it

As to GTCGTAAA, the binding signal in [1] is 9.95 upbm affinity estimate (log intensity, higher = more binding, comparable within an allelic series); in assay [2], 13.1 upbm affinity estimate (log intensity, higher = more binding, comparable within an allelic series); in assay [3] it was 13.2 upbm affinity estimate (log intensity, higher = more binding, comparable within an allelic series); in assay [4], 12.6 upbm affinity estimate (log intensity, higher = more binding, comparable within an allelic series); in [5], 13.3 upbm affinity estimate (log intensity, higher = more binding, comparable within an allelic series); in assay [6], 10.9 upbm affinity estimate (log intensity, higher = more binding, comparable within an allelic series). For the same sequence, the binding signal in [7] was 13 upbm affinity estimate (log intensity, higher = more binding, comparable within an allelic series); in [8], 12.3 upbm affinity estimate (log intensity, higher = more binding, comparable within an allelic series); in [9], 12.7 upbm affinity estimate (log intensity, higher = more binding, comparable within an allelic series); in assay [10] it was 11.9 upbm affinity estimate (log intensity, higher = more binding, comparable within an allelic series); in assay [11], 11.9 upbm affinity estimate (log intensity, higher = more binding, comparable within an allelic series); in [12] it was 11 upbm affinity estimate (log intensity, higher = more binding, comparable within an allelic series).

Take CATTAAAA: the binding signal was 9.91 upbm affinity estimate (log intensity, higher = more binding, comparable within an allelic series) in assay [1]; 12.6 upbm affinity estimate (log intensity, higher = more binding, comparable within an allelic series) in assay [2]; 12.1 upbm affinity estimate (log intensity, higher = more binding, comparable within an allelic series) in assay [3]; 12 upbm affinity estimate (log intensity, higher = more binding, comparable within an allelic series) in assay [4]; 12.7 upbm affinity estimate (log intensity, higher = more binding, comparable within an allelic series) in assay [5]; 12.6 upbm affinity estimate (log intensity, higher = more binding, comparable within an allelic series) in [7]. The binding signal in [9] was 11.8 upbm affinity estimate (log intensity, higher = more binding, comparable within an allelic series); in [10], 11.6 upbm affinity estimate (log intensity, higher = more binding, comparable within an allelic series); in assay [11] it was 11.7 upbm affinity estimate (log intensity, higher = more binding, comparable within an allelic series); in assay [12] it was 11 upbm affinity estimate (log intensity, higher = more binding, comparable within an allelic series).

As for GTCGTTAA, the binding signal in assay [1] was 10 upbm affinity estimate (log intensity, higher = more binding, comparable within an allelic series); in assay [2], 12.6 upbm affinity estimate (log intensity, higher = more binding, comparable within an allelic series); in assay [3] it was 12.5 upbm affinity estimate (log intensity, higher = more binding, comparable within an allelic series); in assay [4] it was 11.8 upbm affinity estimate (log intensity, higher = more binding, comparable within an allelic series); in assay [5] it was 12.8 upbm affinity estimate (log intensity, higher = more binding, comparable within an allelic series); in assay [7], 12.6 upbm affinity estimate (log intensity, higher = more binding, comparable within an allelic series). In addition, the binding signal in [9] is 12.4 upbm affinity estimate (log intensity, higher = more binding, comparable within an allelic series); in [11], 11.3 upbm affinity estimate (log intensity, higher = more binding, comparable within an allelic series); in assay [12] it was 10.6 upbm affinity estimate (log intensity, higher = more binding, comparable within an allelic series).

For CTCGTAAA, the binding signal is 9.72 upbm affinity estimate (log intensity, higher = more binding, comparable within an allelic series) in assay [1]; 12.6 upbm affinity estimate (log intensity, higher = more binding, comparable within an allelic series) in assay [2]; 12.6 upbm affinity estimate (log intensity, higher = more binding, comparable within an allelic series) in assay [3]; 12 upbm affinity estimate (log intensity, higher = more binding, comparable within an allelic series) in assay [4]; 12.9 upbm affinity estimate (log intensity, higher = more binding, comparable within an allelic series) in [5]; 11.3 upbm affinity estimate (log intensity, higher = more binding, comparable within an allelic series) in [6]. Besides, the binding signal in assay [7] was 12.7 upbm affinity estimate (log intensity, higher = more binding, comparable within an allelic series); in assay [8], 12.7 upbm affinity estimate (log intensity, higher = more binding, comparable within an allelic series); in [9] it was 11.9 upbm affinity estimate (log intensity, higher = more binding, comparable within an allelic series); in assay [10], 12.6 upbm affinity estimate (log intensity, higher = more binding, comparable within an allelic series); in assay [11], 11.4 upbm affinity estimate (log intensity, higher = more binding, comparable within an allelic series); in assay [12] it was 11.1 upbm affinity estimate (log intensity, higher = more binding, comparable within an allelic series).

As for CATAAAAG, the binding signal in assay [1] was 9.76 upbm affinity estimate (log intensity, higher = more binding, comparable within an allelic series); in assay [2] it was 12.6 upbm affinity estimate (log intensity, higher = more binding, comparable within an allelic series); in [3] it was 12.4 upbm affinity estimate (log intensity, higher = more binding, comparable within an allelic series); in assay [4] it was 12 upbm affinity estimate (log intensity, higher = more binding, comparable within an allelic series); in [5], 12.8 upbm affinity estimate (log intensity, higher = more binding, comparable within an allelic series); in assay [6], 10.7 upbm affinity estimate (log intensity, higher = more binding, comparable within an allelic series). The binding signal in assay [7] was 12.7 upbm affinity estimate (log intensity, higher = more binding, comparable within an allelic series); in assay [8], 11.8 upbm affinity estimate (log intensity, higher = more binding, comparable within an allelic series); in [9] it was 11.8 upbm affinity estimate (log intensity, higher = more binding, comparable within an allelic series); in assay [10], 11.6 upbm affinity estimate (log intensity, higher = more binding, comparable within an allelic series); in assay [11], 11.7 upbm affinity estimate (log intensity, higher = more binding, comparable within an allelic series); in [12], 11.2 upbm affinity estimate (log intensity, higher = more binding, comparable within an allelic series).

With CATAAAAA, the binding signal in assay [1] is 9.93 upbm affinity estimate (log intensity, higher = more binding, comparable within an allelic series); in [2], 12.8 upbm affinity estimate (log intensity, higher = more binding, comparable within an allelic series); in assay [3], 12.6 upbm affinity estimate (log intensity, higher = more binding, comparable within an allelic series); in assay [4] it was 12.4 upbm affinity estimate (log intensity, higher = more binding, comparable within an allelic series); in assay [5], 13 upbm affinity estimate (log intensity, higher = more binding, comparable within an allelic series); in assay [6] it was 10.7 upbm affinity estimate (log intensity, higher = more binding, comparable within an allelic series). For the same sequence, the binding signal in assay [7] is 13 upbm affinity estimate (log intensity, higher = more binding, comparable within an allelic series); in [8], 11.8 upbm affinity estimate (log intensity, higher = more binding, comparable within an allelic series); in assay [9] it was 12 upbm affinity estimate (log intensity, higher = more binding, comparable within an allelic series); in assay [10], 11.6 upbm affinity estimate (log intensity, higher = more binding, comparable within an allelic series); in assay [11], 12 upbm affinity estimate (log intensity, higher = more binding, comparable within an allelic series); in [12], 11.4 upbm affinity estimate (log intensity, higher = more binding, comparable within an allelic series).
